Laboratory results reported in PubChem BioAssay.
Active and inactive are the calls of the source.

Experiments:
[1] = system: Wnt5a (protein binding on small-molecule microarray); assay: small molecules binding Wnt5a protein – biophysical, small-molecule microarray, 635/667 nm fluorescence, primary screen (AID 1142); details: 635 nm fluorescence, higher = more signal;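 further: fluorescence read at 667 nm with signal to noise per printed feature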
[2] = ATP-based viability of Huh7 replicon cells – cell-based, CellTiter-Glo luminescence, basal, 48 h, cytotoxicity control for HCV replication inhibitor project, primary screen (AID 1143); details: higher = more signal, called active from +8 up or from −8 down;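 further: Huh7 hepatoma cells carrying a hepatitis C replication reporter with no stimulus; test concentration not given here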
[3] = basal CRE-LacZ reporter activity in PC12 – cell-based, unstimulated, primary screen (AID 1145); details: no forskolin, luminescence, 4.5 h, higher = more signal, called active from +8 up or from −8 down
[4] = forskolin-driven CRE-LacZ activity in PC12 – cell-based, CRE-LacZ reporter, forskolin-stimulated, primary screen (AID 1146); details: luminescence, 4.5 h, higher = more signal, called active from +8 up or from −8 down;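 further: PC12 cells with 6xCRE LacZ reporter stimulated by forskolin 10 µM; beta-galactosidase reporter signal reflecting CREB driven transcription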
[5] = target: Streptavidin (Streptomyces avidinii) (UniProt P22629); assay: compounds binding control protein streptavidin – biophysical, small-molecule microarray, 635/667 nm fluorescence, artefact control for SMM compound annotation, primary screen (AID 1147); details: higher = more signal;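 further: signal reflects streptavidin binding to arrayed compounds as a control protein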
[6] = probe aInhba binding on compound microarray – biochemical, small-molecule microarray, 635/667 nm fluorescence, primary screen (AID 1148); details: higher = more signal;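 further: score merges 667nm spot fluorescence with signal-to-noise for antibody binding to printed compounds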
Torsin-1A (Homo sapiens) [7] = target: Torsin-1A (Homo sapiens) (UniProt O14656); assay: TOR1A wild-type binding on microarray – cell lysate, small-molecule microarray, lysate, 635/667 nm, primary screen (AID 1149); details: COS7 hTOR1A-WT lysate, 635 nm fluorescence, higher = more signal
Torsin-1A (Homo sapiens) [8] = target: Torsin-1A (Homo sapiens) (UniProt O14656); assay: torsin A mutant lysate binding on microarrays – cell lysate, small-molecule microarray, COS7 lysate, 635/667 nm fluorescence, primary screen (AID 1150); details: COS7 hTOR1A mutant lysate, 635 nm fluorescence, higher = more signal;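 further: score pools 667 nm emission and signal to noise measuring lysate protein binding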
[9] = system: Sonic hedgehog protein (Shh); assay: Sonic hedgehog microarray binding compounds – biochemical, small-molecule microarray, 635/667 nm fluorescence, primary screen (AID 1151); details: 635 nm fluorescence, higher = more signal;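 further: Shh protein binding to compounds spotted on small-molecule microarray slides; score combines spot fluorescence intensity with signal-to-noise across triplicate slides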
[10] = optical density shifts of acrAB sulA E. coli – strain DRC41, OD650, 48 h, E. coli filamentation inducer project, primary screen (AID 1152); details: higher = more signal, called active from +8 up or from −8 down;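 further: E. coli MC1000 strain DRC41 lacking acrAB efflux pump and sulA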
[11] = probe aLefty1 binding on compound microarray – biochemical, small-molecule microarray, 635/667 nm fluorescence, primary screen (AID 1153); details: higher = more signal;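 further: score merges spot fluorescence with signal-to-noise ratio from the scanned slide images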
[12] = plasmodial surface anion channel blockers, osmotic lysis – cell-based, P. falciparum Indochina, OD700, 1 h, primary screen (AID 1154); details: P. falciparum Indochina infected RBC osmotic lysis, higher = more signal, called active from +8 up or from −8 down
[13] = plasmodial surface anion channel blockers, osmotic lysis – cell-based, P. falciparum Indochina, OD700, 2 h, primary screen (AID 1155);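 further: lysis reports solute entry through the parasite surface anion channel PSAC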; details: P. falciparum Indochina infected erythrocytes, higher = more signal, called active from +8 up or from −8 down
[14] = changes in parasitized red cell lysis, either direction – P. falciparum Indochina, OD700, 3 h, PSAC antagonist project, primary screen (AID 1156); details: P. falciparum-infected erythrocytes, osmotic lysis, higher = more signal, called active from +8 up or from −8 down
[15] = plasmodial surface anion channel blockers, osmotic lysis – cell-based, P. falciparum Indochina, OD700, 18 h, primary screen (AID 1157); details: P. falciparum Indochina infected erythrocytes, osmotic lysis OD700, 18 h; higher = more signal, called active from +8 up or from −8 down
[16] = S6 kinase pathway phospho-S6 level changes – cell-based, A549, cytoblot, luminescence, serum-stimulated, primary screen (AID 1158); details: 5 h, higher = more signal;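 further: serum-stimulated A549 lung adenocarcinoma cells; signal is phosphorylated S6 detected by cytoblot immunostaining with HRP secondary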
[17] = target: NADPH oxidase 2 (Homo sapiens) (UniProt P04839); assay: compounds shifting NOX2 Amplex Red fluorescence – cell-based, HEK293-NOX2, PMA-stimulated, NOX inhibitor project, primary screen (AID 1159); details: 45 min, higher = more signal, called active from +8 up or from −8 down; further: test concentration not given here
[18] = target: NADPH oxidase 4 (Homo sapiens) (UniProt Q9NPH5); assay: compounds shifting NOX4 Amplex Red fluorescence – cell-based, HEK293-NOX4, tetracycline-induced, NOX inhibitor project, primary screen (AID 1160); details: HEK293-NOX4, Amplex Red H2O2 fluorescence, 45 min; higher = more signal, called active from +8 up or from −8 down
[19] = target: NADPH oxidase 5 (Homo sapiens) (UniProt Q96PH1); assay: compounds shifting NOX5 Amplex Red fluorescence – cell-based, HEK293-NOX5, NOX inhibitor project, primary screen (AID 1161); details: HEK293-NOX5, ionomycin, 45 min, higher = more signal
[20] = compound effects on lung adenocarcinoma cell viability – A549, calcein-AM fluorescence, 48 h, basal, profiling panel (AID 1162); details: higher = more signal; further: test concentration not given here

Chain of NADPH oxidase 2 (Homo sapiens) (P04839 whole entry, looked up): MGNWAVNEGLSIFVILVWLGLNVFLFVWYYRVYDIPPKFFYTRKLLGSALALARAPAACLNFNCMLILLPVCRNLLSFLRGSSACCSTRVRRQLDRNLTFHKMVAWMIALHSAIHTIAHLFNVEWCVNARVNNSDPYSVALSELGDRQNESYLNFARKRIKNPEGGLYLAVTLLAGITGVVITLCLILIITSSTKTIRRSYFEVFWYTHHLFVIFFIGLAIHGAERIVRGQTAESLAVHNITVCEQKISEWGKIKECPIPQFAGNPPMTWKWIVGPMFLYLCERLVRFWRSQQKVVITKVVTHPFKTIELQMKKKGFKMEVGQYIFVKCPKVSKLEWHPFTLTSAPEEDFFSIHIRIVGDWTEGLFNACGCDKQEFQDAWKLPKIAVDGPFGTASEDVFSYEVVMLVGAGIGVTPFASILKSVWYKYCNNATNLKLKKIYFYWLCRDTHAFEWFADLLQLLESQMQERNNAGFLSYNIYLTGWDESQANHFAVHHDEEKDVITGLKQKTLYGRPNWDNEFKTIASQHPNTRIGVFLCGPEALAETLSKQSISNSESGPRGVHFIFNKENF
Chain of Streptavidin (Streptomyces avidinii) (P22629 whole entry, looked up): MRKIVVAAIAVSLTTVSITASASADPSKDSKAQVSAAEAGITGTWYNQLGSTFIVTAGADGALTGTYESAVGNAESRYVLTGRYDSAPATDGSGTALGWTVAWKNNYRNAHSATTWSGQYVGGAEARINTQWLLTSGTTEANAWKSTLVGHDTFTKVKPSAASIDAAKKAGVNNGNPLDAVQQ
Chain of NADPH oxidase 4 (Homo sapiens) (Q9NPH5 whole entry, looked up): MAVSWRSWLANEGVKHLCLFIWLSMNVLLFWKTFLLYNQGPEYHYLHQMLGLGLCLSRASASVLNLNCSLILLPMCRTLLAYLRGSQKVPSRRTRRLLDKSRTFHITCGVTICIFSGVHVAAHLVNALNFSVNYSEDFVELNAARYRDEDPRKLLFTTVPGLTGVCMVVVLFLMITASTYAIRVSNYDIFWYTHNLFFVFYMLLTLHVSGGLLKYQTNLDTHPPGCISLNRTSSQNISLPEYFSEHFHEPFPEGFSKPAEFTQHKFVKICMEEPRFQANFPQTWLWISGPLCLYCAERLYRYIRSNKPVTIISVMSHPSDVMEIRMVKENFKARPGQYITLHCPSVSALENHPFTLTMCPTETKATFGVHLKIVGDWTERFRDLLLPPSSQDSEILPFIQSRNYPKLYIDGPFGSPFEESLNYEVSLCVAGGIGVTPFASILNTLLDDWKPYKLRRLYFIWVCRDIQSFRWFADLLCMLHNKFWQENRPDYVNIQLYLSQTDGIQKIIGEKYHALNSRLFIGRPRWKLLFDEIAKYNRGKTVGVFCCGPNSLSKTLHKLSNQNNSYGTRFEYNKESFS
Chain of Torsin-1A (Homo sapiens) (O14656 whole entry, looked up): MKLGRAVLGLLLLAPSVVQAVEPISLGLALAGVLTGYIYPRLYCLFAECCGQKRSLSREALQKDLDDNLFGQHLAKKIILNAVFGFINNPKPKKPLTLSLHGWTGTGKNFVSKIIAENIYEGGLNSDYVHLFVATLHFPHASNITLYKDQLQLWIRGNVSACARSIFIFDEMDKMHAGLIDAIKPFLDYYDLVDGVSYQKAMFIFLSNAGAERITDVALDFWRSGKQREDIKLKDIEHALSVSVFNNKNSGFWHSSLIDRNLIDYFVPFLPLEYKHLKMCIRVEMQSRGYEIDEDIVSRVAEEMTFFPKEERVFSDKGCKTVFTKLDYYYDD
Chain of NADPH oxidase 5 (Homo sapiens) (Q96PH1 whole entry, looked up): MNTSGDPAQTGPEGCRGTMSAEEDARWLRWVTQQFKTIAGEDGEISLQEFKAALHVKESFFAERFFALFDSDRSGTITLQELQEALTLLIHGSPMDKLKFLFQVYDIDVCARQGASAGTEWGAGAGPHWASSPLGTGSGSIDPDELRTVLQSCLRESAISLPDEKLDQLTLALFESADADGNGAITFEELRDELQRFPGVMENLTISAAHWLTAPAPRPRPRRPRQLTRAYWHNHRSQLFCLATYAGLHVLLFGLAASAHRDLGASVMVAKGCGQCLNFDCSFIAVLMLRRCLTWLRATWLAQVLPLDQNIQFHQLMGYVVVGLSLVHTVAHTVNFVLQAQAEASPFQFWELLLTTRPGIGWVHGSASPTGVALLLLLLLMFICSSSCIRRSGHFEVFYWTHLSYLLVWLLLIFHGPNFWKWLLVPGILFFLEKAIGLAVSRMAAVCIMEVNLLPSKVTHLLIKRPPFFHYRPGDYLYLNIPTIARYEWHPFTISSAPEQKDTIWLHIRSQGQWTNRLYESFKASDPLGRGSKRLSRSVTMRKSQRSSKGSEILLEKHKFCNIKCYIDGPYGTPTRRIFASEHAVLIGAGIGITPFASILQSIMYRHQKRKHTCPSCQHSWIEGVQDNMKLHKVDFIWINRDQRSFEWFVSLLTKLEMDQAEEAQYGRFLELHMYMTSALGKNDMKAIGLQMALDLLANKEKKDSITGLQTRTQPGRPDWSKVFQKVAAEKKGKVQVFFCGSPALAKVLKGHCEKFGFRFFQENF

Row | SMILES | composite z-score [1] | z-score [2] | z-score [3] | z-score [4] | composite z-score [5] | composite z-score [6] | composite z-score (Torsin-1A (Homo sapiens) [7]) | composite z-score (Torsin-1A (Homo sapiens) [8]) | composite z-score [9] | z-score [10] | composite z-score [11] | z-score [12] | z-score [13] | z-score [14] | z-score [15] | z-score [16] | z-score [17] | z-score [18] | z-score [19] | z-score [20]
1 | COc1ccc([Si](C)(C)[C@H]2[C@H](CCO)O[C@@]3(C(=O)N(Cc4ccc(N5C(=O)c6cccc7cccc5c67)cc4)c4ccccc43)[C@@H]2C)cc1 | -0.158 | -6.16 (inactive) | 0.399 (inactive) | -1.05 (inactive) | 0.338 | -0.101 | -0.294 | -0.124 | -0.0681 | 1.19 (inactive) | -0.147 | 3.64 (inactive) | 2.29 (inactive) | -0.273 (inactive) | 1.23 (inactive) | 1.63 | 0.469 (inactive) | 0.821 (inactive) | 0.378 | -1.02
2 | C=C(CCCC)/C(=C/C[C@H](OC(=O)c1ccncc1)c1ccc(CO)o1)c1cnc2ccccc2c1 | 0.216 | -0.807 (inactive) | 3.77 (inactive) | -1.24 (inactive) | 0.783 | 0.212 | 0.378 | 0.324 | 1.95 | 0.822 (inactive) | 0.301 | 7.89 (inactive) | -0.0845 (inactive) | 1.04 (inactive) | -1.01 (inactive) | -0.367 | 2.49 (inactive) | 1.15 (inactive) | 0.737 | 0.942
3 | C=C(C(=O)CC[C@H](OC(C)=O)c1ccc(CO)o1)C(C)C | 0.0615 | -4.37 (inactive) | 1.09 (inactive) | -0.949 (inactive) | -0.469 | 0.353 | 0.154 | -0.248 | 0.937 | 1.27 (inactive) | -0.215 | 1.55 (inactive) | -0.558 (inactive) | 0.68 (inactive) | -1.83 (inactive) | 2.5 | -0.0262 (inactive) | 0.382 (inactive) | -0.706 | -0.708
4 | COCCOC(=O)N1C(=O)[C@@]2(c3ccccc31)[C@H](C(=O)Nc1nc3ccccc3s1)[C@H]1C(=O)O[C@H](c3ccccc3)[C@H](c3ccccc3)N1[C@@H]2c1ccc(O)cc1 | 0.418 | -3.59 (inactive) | -0.199 (inactive) | -0.395 (inactive) | 0.511 | 0.263 | 0.815 | -0.06 | 2.07 | 2.37 (inactive) | 0.577 | 10.9 (active) | 5 (inactive) | 1.67 (inactive) | 2.06 (inactive) | 1.92 | -0.333 (inactive) | -0.395 (inactive) | 1.28 | 0.751
5 | CC(C)N1CC=CC23O[C@@H]4/C=C\CCCOC(=O)C4[C@H]2C(=O)N(CCCO)[C@@H]3C1=O (stereo not given in full) | -0.059 | -0.354 (inactive) | 0.191 (inactive) | -0.256 (inactive) | -1.1 | -0.176 | -0.934 | 0.367 | -0.102 | 1.71 (inactive) | 0.236 | 0.245 (inactive) | 0.0014 (inactive) | 1.1 (inactive) | -0.083 (inactive) | -0.108 | 1.58 (inactive) | -1.85 (inactive) | 2.19 | 1.02
6 | COCCCNC(=O)[C@@]1(Cc2ccccc2CN=[N+]=[N-])COC(c2ccc(OCCCO)cc2)=N1 | 1.18 | -3.41 (inactive) | -0.94 (inactive) | -2.58 (inactive) | 0.257 | 0.283 | 1.22 | 0.669 | 0.13 | 2.58 (inactive) | 0.961 | 26.7 (active) | 22 (active) | 3.17 (inactive) | 3.5 (inactive) | 0.989 | -2.47 (inactive) | -1.03 (inactive) | -2.89 | 0.395
7 | CC(C)(C)OC(=O)CC[C@@]1(C(=O)N2CCOCC2)N=C(c2ccc(OCCCO)cc2)O[C@@H]1c1ccccc1 | 0.674 | -1.77 (inactive) | 1.56 (inactive) | -0.257 (inactive) | 0.3 | 0.182 | 1.38 | 1.46 | -0.0953 | 1.79 (inactive) | 0.951 | 20.8 (active) | 3.95 (inactive) | 0.794 (inactive) | -0.73 (inactive) | 1.12 | -0.261 (inactive) | -0.961 (inactive) | -0.0438 | 0.343
8 | COc1ccc(C#Cc2ccc3c(c2)[C@]2(C(=O)N3)[C@H](c3ccc(O)cc3)N3[C@H](c4ccccc4)[C@H](c4ccccc4)OC(=O)[C@H]3[C@@H]2C(=O)N2CCN(c3ncccn3)CC2)cc1 | 0.167 | -1.76 (inactive) | 0.478 (inactive) | 0.708 (inactive) | 1.13 | 0.18 | 0.246 | 0.923 | 0.262 | 1.77 (inactive) | 0.312 | 1.28 (inactive) | 0.22 (inactive) | 1.19 (inactive) | 0.564 (inactive) | 0.26 | 0.393 (inactive) | 0.0458 (inactive) | 1.21 | 0.214
